Results as given in PubChem BioAssay AID651719 (The Scripps Research Institute Molecular Screening Center, 2012).
The whole screen tested about 360,000 compounds, of which about 1,600 (0.44%) were called active. The list comes from a sample in which actives are over-represented; it also holds similar structures and randomly drawn compounds. Values without a mark were called inactive.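 The calls were made as follows: active = inhibition above the screen-wide average plus 3 SD (cut at about 13% in these data); inactive = the rest.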

These compounds were tested against Galanin receptor type 3 (Homo sapiens) (UniProt O60755) (assay: blockers of human galanin receptor 3 – cell-based, fluorescence readout, primary screen (AID 651719;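 also: forskolin and galanin both at EC90 stimulate the cells; cAMP rise reported by CNG channel membrane potential dye signal; 0% = forskolin plus galanin with DMSO and 100% = forskolin alone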)). Conditions: HEK293 GalR3-CNG cAMP membrane potential fluorescence; at 3 µM; active compounds read high; galR3 body fused to GalR1 C-terminus.
Sequence of Galanin receptor type 3 (Homo sapiens) (O60755 1-299 limits assumed): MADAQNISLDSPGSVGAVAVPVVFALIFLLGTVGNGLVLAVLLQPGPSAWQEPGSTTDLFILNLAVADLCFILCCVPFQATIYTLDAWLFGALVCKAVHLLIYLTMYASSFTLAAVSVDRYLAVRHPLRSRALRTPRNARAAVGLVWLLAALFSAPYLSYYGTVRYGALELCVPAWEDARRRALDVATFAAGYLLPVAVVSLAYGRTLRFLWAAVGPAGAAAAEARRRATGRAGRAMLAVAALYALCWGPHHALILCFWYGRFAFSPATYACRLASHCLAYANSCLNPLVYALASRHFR
For CCCCCCCCN1C(=O)[C@@H](CC(=O)NCCCC)C[C@@]2(C(=O)OC)C1=C[C@H](C(C)(C)C)O[C@@H]2C, the inhibition was -5.71%.
COC(=O)C1=C(C)N(Cc2cccc(C(F)(F)F)c2)C(=NCc2ccccc2)NC1c1ccccc1C(F)(F)F (stereo not drawn) was tested, and the inhibition was -3.46%.
Work on OC[C@@H]1CN(Cc2cccs2)C[C@H](n2cnc3c(NC4CCCC4)ncnc32)O1 yielded an inhibition of -8.57%.
COc1ccc(N(C(=O)CNC(=O)c2ccco2)C(C(=O)NCC2CCCO2)c2ccccc2)cc1Cl (stereo not drawn) was tested, and the inhibition was 17.1% (active).
With COc1ccc(NC(=O)CSc2nc(N)c(-c3ccccc3)c(=O)[nH]2)cc1 the inhibition was 1.59%.
COCCNC(=S)N(C)[C@H]1C[C@H]2c3[nH]c4ccccc4c3CCN2C[C@H]1[C@H](C)O gave an inhibition of -3.71%.
In the case of CSc1nccc(NC(=O)c2ccc(C(C)(C)C)cc2)n1, the inhibition is reported as 104% (active).
CC(C)[C@@H](C(=O)OCC(=O)c1ccc2c(c1)NC(=O)CO2)N1C(=O)c2ccccc2C1=O was tested, and the inhibition was 42.5% (active).
In the case of Cc1cccc(NC(=O)c2ccc(S(=O)(=O)N(C)c3ccccc3)cc2)n1, the inhibition is reported as -6.82%.
Work on O=C(C1CCCN(S(=O)(=O)c2ccccc2)C1)N1CCN(c2ccc(F)cc2)CC1 (stereo not drawn) yielded an inhibition of -0.67%.
Work on COC(=O)C1=C(C(=O)OC)C2C=C(C(C)C)C1C(=O)C2(C)O (stereo not drawn) yielded an inhibition of -4.32%.
In the case of Nc1ncnc2c1ncn2[C@@H]1O[C@H](C(=O)NCC(F)(F)F)[C@@H](O)[C@H]1O, the inhibition is reported as -9.69%.
In the case of CC1(C)CC(N2CCN(C(c3ccccc3)c3ccccc3)CC2)=CC(=[N+]2CCCCC2)C1, the inhibition is reported as 39.8% (active).
Compound COc1ccc(N2CCN(C(=O)c3ccccc3NC(=O)C3=C(C)OCCS3)CC2)cc1 has an inhibition of -6.97%.
In the case of c1ccc(Cc2ccc(OCCn3ccnc3)cc2)cc1, the inhibition is reported as 44.4% (active).
With Cc1ccc(NC(=O)N2c3ccccc3SC2c2ccco2)c(C)c1 (stereo not drawn) the inhibition was -5.21%.
For O=C(NCc1ccccc1)[C@H]1CCCN1C(=O)[C@H]1CCCN1C(=O)N1CCOCC1, the inhibition was -7.58%.
O=C(O)Cn1c(Cc2ccccc2)nc2ccccc21 was tested, and the inhibition was -10.6%.
In the case of COc1cc2c(cc1OC)C(/C=C/c1ccco1)=NCC2, the inhibition is reported as -5.84%.
COc1ccc(-c2[nH]nc3c2C(c2ccncc2)C(C#N)=C(N)O3)cc1 (stereo not drawn) was tested, and the inhibition was 16.3% (active).
CC(C)(C)C(c1nc2ccccc2[nH]1)n1c(Cc2csc3ccccc23)nc2ccccc21 (stereo not drawn) showed an inhibition of -6.57%.
COc1ccc(CC(=O)Nc2ccccc2NC(=O)c2ccco2)cc1OC was tested, and the inhibition was -2.83%.
For CC(C)C[C@H](NC(=O)CC1CCCC1)C(=O)N1CCC[C@H]1C(=O)NCc1ccccc1, the inhibition was 1.69%.
